Eight compounds from PubChem BioAssay (Tox21) can be followed below.

A number with no mark means an inactive call. Inconclusive results are not listed. Activity calls are given as the source filed them. Unless noted, the call rests on the fitted dose curve; in most records, active means well fitted curve in the direction sought with a large enough effect in the repeat runs; inconclusive means weak or mixed curves; inactive means no such curve, though single readings can be large; an effect the other way counts as inactive or inconclusive.

Experiment [1] can be described thus: qHTS assay to identify small molecule antagonists of the estrogen related receptor (ERR) signaling pathway from Tox21 library - cell viability counter screen (AID 1224834). Further: nearly all actives have a fitted effect of over 30% in size. Further: potency means the concentration at half of the fitted maximal effect. The essentials:
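ERR reporter cells, 2,000 per well, rested 6 h, then exposed to compound in DMSO for 17.5 hours at 37 C. Viability read as fluorescence after 30 min with CellTiter-Fluor.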
In general terms: Quantitative high-throughput screening tests each substance at several concentrations.

For experiment [2], the target named is Luciferin 4-monooxygenase (Photinus pyralis) (UniProt P08659). Nature of the experiment: qHTS assay to identify small molecule inhibitors of firefly luciferase (AID 1224835). Further: nearly all actives have a fitted effect of over 25% in size. Further: potency means the concentration at half of the fitted maximal effect. The essentials:
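Inhibition of purified Photinus luciferase is measured by luminescence. Substrate levels (D-luciferin, ATP) sit at their KM values. Each compound is tested in a concentration series.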

A short description of experiment [3]: qHTS assay to identify small molecule agonists of the constitutive androstane receptor (CAR) signaling pathway - cell viability counter screen (AID 1224836). Further: nearly all actives have a fitted effect of over 45% in size. Further: potency means the concentration at half of the fitted maximal effect. In short, it runs like this: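 Double-stable HepG2 hepatoma cells (hCAR plus CYP2B6-2.2kb) are treated for 23 h at 37 C with test compounds in 15-point concentration series. PK11195 at 0.75 uM final is co-added. Cell viability is quantified by CellTiter-Fluor.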

A short description of experiment [4]: qHTS assay to identify small molecule antagonists of the constitutive androstane receptor (CAR) signaling pathway - cell viability counter screen (AID 1224837). Further: nearly all actives have a fitted effect of over 45% in size. Further: potency means the concentration at half of the fitted maximal effect. The essentials:
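HepG2 cells stably carrying hCAR and CYP2B6-2.2kb reporter, stimulated with 50 nM CITCO and compounds at 15 concentrations for 23 h at 37 C. Viability measured by CellTiter-Fluor fluorescence.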

Experiment [5] addresses Nuclear receptor subfamily 1 group I member 3 (Homo sapiens) (UniProt Q14994). As to the kind of experiment: qHTS assay to identify small molecule antagonists of the constitutive androstane receptor (CAR) signaling pathway (AID 1224838). Further: nearly all actives have a fitted effect of over 40% in size. In short, it runs like this: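 HepG2 cells stably carrying hCAR and a CYP2B6-2.2kb luciferase reporter, seeded 4 hrs before compound (15 concentrations). Stimulated with 50 nM CITCO for 24 hr at 37 C. ONE-Glo luminescence read after 30 min at room temperature.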

Experiment [6] has the same target. As to the kind of experiment: qHTS assay to identify small molecule agonists of the constitutive androstane receptor (CAR) signaling pathway (AID 1224839). Further: nearly all actives have a fitted effect of over 15% in size. Further: potency means the concentration at half of the fitted maximal effect. The essentials:
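Readout: firefly luciferase luminescence via ONE-Glo. System: HepG2 double-stable for hCAR and CYP2B6-2.2kb. Conditions: 15-point compound titration, PK11195 at 0.75 uM final, 24 h incubation.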

Experiment [7] can be described thus: qHTS assay to identify small molecule antagonists of the estrogen related receptor signaling pathway with the pleiotropic PPARgamma coactivator (PGC) from Tox21 10K library - cell viability counter screen (AID 1224840; active means well fitted cell-killing curve with a large enough effect in the repeat runs, not every such curve was filed as active; further: nearly all actives have a fitted effect of over 40% in size; further: potency means the concentration at half of the fitted maximal effect). In short, it runs like this:
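PGC/ERR cells (2,000/well) plated 6 h, then compound-treated for 17.5 h at 37 C. Viability measured by CellTiter-Fluor fluorescence after 30 min at 37 C, multiplexed with the pathway assay.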

The target in experiment [8] is Thyrotropin receptor (Homo sapiens) (UniProt P16473). Nature of the experiment: qHTS assay to identify small molecule agonists of the thyroid stimulating hormone receptor (TSHR) signaling pathway (AID 1224843; calls by dose curve; further: nearly all actives have a fitted effect of over 45% in size; further: potency means the concentration at half of the fitted maximal effect). In short, it runs like this:
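HEK293 cells stably bearing the thyrotropin receptor were plated at 800 cells/well and challenged with compound (30 min, RT). Accumulated cAMP was quantified via cAMP-d2 competing for cryptate-tagged antibody.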

Experiment [9] in a line: qHTS assay to identify small molecule agonists of the hypoxia (HIF-1) signaling pathway - cell viability counter screen (AID 1224844; calls by dose curve; further: nearly all actives have a fitted effect of over 50% in size). In short, it runs like this:
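HRE-bla ME-180 cells, 2,000/well in 0.5% dialyzed FBS medium, treated 17 h at 37C with compounds. Viability read in the same wells as the bla reporter, by CellTiter-Glo luminescence after 30 min at room temperature.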

Experiment [10] is described as follows: qHTS assay to identify small molecule agonists of H2AX (AID 1224845; active means well fitted activation curve with a large enough effect in the signal ratio in the repeat runs, not every such curve was filed as active; the % refers to the signal ratio). In short, it runs like this: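 Phospho-H2AX Ser139 measured by HTRF (ex 320 nm; em 665 and 620 nm) after 24 hr antibody incubation. Compounds, 15 concentrations, 0.76% DMSO, were applied to CHO-K1 cells for 3hr at 37C before lysis.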
The nature of experiment [11]: qHTS assay to identify small molecule agonists of the hypoxia (HIF-1) signaling pathway (AID 1224846; active means well fitted activation curve with a large enough effect in the signal ratio in the repeat runs, not every such curve was filed as active; the % refers to the signal ratio). The essentials:
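HRE-bla ME-180 beta-lactamase reporter cells in medium with 0.5% dialyzed FBS, pre-incubated 5 h then exposed to compounds 17 h at 37C, 5% CO2; reporter induction read with CCF4-AM FRET substrate.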

Experiment [12] in a line: qHTS assay to identify small molecule agonists of H2AX - cell viability counter screen (AID 1224847; calls by dose curve;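 further: wild-type CHO-K1 cells; top concentration of the series differs between compounds; nearly all actives have a fitted effect of over 30% in size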). In short, it runs like this:
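For this counter screen, overnight-attached CHO-K1 cells received test compounds (15 concentrations, 0.76% DMSO final); 3 hr later at 37C, CellTiter-Glo reagent was added and luminescence recorded after 30 min at room temperature.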

Experiment [13] is described as follows: qHTS RealTime-Glo MT Cell Viability Assay in HepG2 cells - 24 hour (AID 1224867). Further: nearly all actives have a fitted effect of over 50% in size. The essentials: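 Compound treatment began 5 h after plating HepG2 cells (600/well) with NanoLuc luciferase and prosubstrate. Plates stayed at 37 C for 40 h; luminescence was captured at six time points, 0 h through 40 h.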
A short description of experiment [14]: qHTS RealTime-Glo MT Cell Viability Assay in HEK293 cells - 32 hour (AID 1224868). Further: top concentration of the series differs between compounds; nearly all actives have a fitted effect of over 50% in size. In short, it runs like this: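 Quantitative high-throughput screen of the Tox21 10K library in HEK293: cells and RealTime-Glo reagents plated together, compound added at 5 h, luminescence monitored through 40 h at 37 C.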
A short description of experiment [15]: qHTS RealTime-Glo MT Cell Viability Assay in HepG2 cells - 40 hour (AID 1224870). Further: nearly all actives have a fitted effect of over 50% in size. The essentials: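 Real-time viability: cells seeded at 600 per well together with NanoLuc and cell-permeant prosubstrate, compounds added after 5 h incubation. Luminescence tracked at 0, 8, 16, 24, 32 and 40 h of exposure.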
Experiment [16] is described as follows: A CellTox Green Cytotoxicity Assay to monitor cytotoxicity in HEK293 cells - 0 hour (AID 1224869). Further: nearly all actives have a fitted effect of over 50% in size. The essentials: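 HEK293 cells, 600/well, were preincubated 5 hours and then exposed to compounds at 37 C for up to 40 hours. A cell-impermeant cyanine dye staining dead-cell DNA was read by fluorescence at 0, 8, 16, 24, 32 and 40 h time points.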
Experiment [17] in a line: qHTS assay to identify small molecule antagonists of the estrogen related receptor signaling pathway with the pleiotropic PPARgamma coactivator (PGC) from Tox21 10K library (AID 1224841; call rule not given here). In short, it runs like this: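 PGC/ERR cell line, 2,000 cells/well, pre-incubated 6 hours at 37 C, then exposed to compounds for 18 hours at 37 C; luciferase read with One-Glo luminescence after 30 min at room temperature.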

Experiment [18] can be described thus: qHTS assay to identify small molecule agonists of the estrogen related receptor signaling pathway with the pleiotropic PPARgamma coactivator (PGC) from Tox21 10K library (AID 1224842). Further: nearly all actives have a fitted effect of over 15% in size. In short, it runs like this: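 Luminescence from One-Glo (30 min, room temperature) measured after PGC/ERR cells had 18 h at 37 C with pinned compound (23 nL in DMSO). Cells had been seeded at 2,000 per well and pre-incubated 6 h.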

Experiment [19] can be described thus: qHTS assay to identify small molecule antagonists of the estrogen related receptor (ERR) signaling pathway from Tox21 library (AID 1224848). Further: nearly all actives have a fitted effect of over 50% in size. The essentials:
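Reading was by luminescence 30 min after ONE-Glo addition. Before that, ERR cells at 2,000 per well had rested 6 h at 37 C/5% CO2 and then received pin-tooled compounds in DMSO for 18 h at 37 C.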

A short description of experiment [20]: qHTS assay to identify small molecule agonists of the estrogen related receptor (ERR) signaling pathway from Tox21 library (AID 1224849; calls by dose curve; further: nearly all actives have a fitted effect of over 15% in size). Particulars: ERR reporter cell line, ONE-Glo luciferase, 18 h; at 92.4 µM (top of the series) unless noted. In short, it runs like this:
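ERR reporter cells (NTP line) pre-incubated 6 hours at 37 C, then exposed to compounds for 18 hours at 37 C. ONE-Glo luciferase luminescence was read after 30 minutes at room temperature.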
On the % scale 0 is the no-effect control and ±100 the full control effect.

Nuclear receptor subfamily 1 group I member 3 (Homo sapiens), sequence (Q14994 whole entry, looked up): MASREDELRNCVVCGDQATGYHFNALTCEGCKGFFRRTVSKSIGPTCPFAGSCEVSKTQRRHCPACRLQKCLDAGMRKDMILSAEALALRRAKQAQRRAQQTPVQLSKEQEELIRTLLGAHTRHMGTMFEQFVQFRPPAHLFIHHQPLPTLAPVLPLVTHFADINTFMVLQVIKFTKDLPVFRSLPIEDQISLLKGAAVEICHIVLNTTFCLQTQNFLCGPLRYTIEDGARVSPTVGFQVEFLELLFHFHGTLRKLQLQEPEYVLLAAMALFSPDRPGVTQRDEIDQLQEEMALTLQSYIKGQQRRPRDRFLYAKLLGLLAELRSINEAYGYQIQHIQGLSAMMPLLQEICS
Luciferin 4-monooxygenase (Photinus pyralis), sequence (P08659 whole entry, looked up): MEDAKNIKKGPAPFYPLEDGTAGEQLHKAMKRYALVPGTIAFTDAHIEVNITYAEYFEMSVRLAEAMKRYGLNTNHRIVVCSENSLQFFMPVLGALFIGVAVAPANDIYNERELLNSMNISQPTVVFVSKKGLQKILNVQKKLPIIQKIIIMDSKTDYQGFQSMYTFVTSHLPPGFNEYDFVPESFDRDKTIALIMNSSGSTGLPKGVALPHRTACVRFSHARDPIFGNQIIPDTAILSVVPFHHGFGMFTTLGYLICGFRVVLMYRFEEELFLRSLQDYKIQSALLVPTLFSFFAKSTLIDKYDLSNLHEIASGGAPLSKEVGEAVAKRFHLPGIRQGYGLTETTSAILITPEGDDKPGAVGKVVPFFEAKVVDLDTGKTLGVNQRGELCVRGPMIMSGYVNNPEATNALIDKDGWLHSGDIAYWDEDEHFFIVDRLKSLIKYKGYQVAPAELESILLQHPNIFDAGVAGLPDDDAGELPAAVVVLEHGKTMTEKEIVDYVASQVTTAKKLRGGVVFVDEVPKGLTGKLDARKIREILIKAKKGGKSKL
Thyrotropin receptor (Homo sapiens), sequence (P16473 whole entry, looked up): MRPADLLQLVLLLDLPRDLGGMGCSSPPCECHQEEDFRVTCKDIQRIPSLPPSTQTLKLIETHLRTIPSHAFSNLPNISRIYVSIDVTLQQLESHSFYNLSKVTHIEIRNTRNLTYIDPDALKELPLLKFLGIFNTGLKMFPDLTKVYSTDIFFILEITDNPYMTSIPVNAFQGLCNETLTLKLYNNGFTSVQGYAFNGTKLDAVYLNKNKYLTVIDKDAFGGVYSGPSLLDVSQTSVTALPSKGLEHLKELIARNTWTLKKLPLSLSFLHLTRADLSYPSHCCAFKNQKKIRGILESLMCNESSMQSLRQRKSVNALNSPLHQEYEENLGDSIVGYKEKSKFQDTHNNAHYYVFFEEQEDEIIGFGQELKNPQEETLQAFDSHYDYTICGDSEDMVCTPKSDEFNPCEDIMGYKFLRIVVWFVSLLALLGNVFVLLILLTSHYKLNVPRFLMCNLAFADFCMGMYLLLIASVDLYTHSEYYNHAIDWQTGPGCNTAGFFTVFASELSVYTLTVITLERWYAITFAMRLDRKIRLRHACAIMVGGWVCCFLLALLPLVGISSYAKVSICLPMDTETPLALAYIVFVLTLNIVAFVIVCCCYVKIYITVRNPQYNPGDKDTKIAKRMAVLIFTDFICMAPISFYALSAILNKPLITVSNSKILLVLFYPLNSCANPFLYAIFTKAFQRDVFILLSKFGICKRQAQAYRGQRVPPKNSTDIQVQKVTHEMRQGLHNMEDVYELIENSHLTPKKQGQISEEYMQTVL

With `O=C(O)c1ccccc1-n1cc(C(=O)O)c(=O)c2cc(Nc3c(F)cc(F)cc3Cl)c(Cl)cc21`, the Potency result in experiment [1], in experiment [2], in experiment [3], in experiment [4], in experiment [5] and in experiment [6] was “inactive” throughout. Further, the Potency result in experiment [7], in experiment [8], in [9], in experiment [10], in [12] and in experiment [14] was “inactive” throughout. Also, in [15], the Potency result was “inactive”. Moreover, the result in experiment [11] and in experiment [13] was inactive.
On to `FC1(F)C(F)(F)C(F)(F)C2(F)C(F)(C1(F)F)C(F)(F)C(F)(F)C1(F)C(F)(F)C(F)(F)C(F)(F)C(F)(F)C12F` (centres undefined), for which the Potency result in [1], in experiment [2], in [3], in [4], in experiment [5] and in experiment [6] was “inactive” each time. Besides, the Potency entry in [7], in experiment [8], in experiment [9], in [10], in experiment [12] and in [14] was “inactive” in each case. Further, the Potency result in [16] and in [15] was “inactive” throughout. In addition, the result in experiment [11] and in experiment [13] was inactive.
Take `c1ccc(CN(Cc2ccccc2)Cc2ccccc2)cc1`: the Potency result in experiment [1], in [2], in [3], in experiment [4], in [5] and in experiment [6] was “inactive” throughout. Further, the Potency result in [7], in [9], in experiment [10], in experiment [14], in experiment [16] and in experiment [15] was “inactive” each time. The Potency in experiment [8] was 17.2 µM (active). The compound was called inactive in experiment [11] and in experiment [13].
On to `COC(=O)c1cc(Cl)ccc1[N+](=O)[O-]`, for which the Potency result in [1], in [2], in experiment [3], in [4], in [5] and in [6] was “inactive” each time. Moreover, the Potency entry in experiment [7], in experiment [8], in [9], in experiment [10], in experiment [12] and in experiment [14] was “inactive” in each case. Besides, the Potency entry in experiment [16] and in [15] was “inactive” each time. Also, the outcome in experiment [13] was inactive.
In the case of `CCC(=O)O[C@@H]1C[C@H]2CC[C@]1(C)C2(C)C`, the Potency result in experiment [1], in experiment [2], in [3], in [4], in [5] and in experiment [6] was “inactive” each time. For the same compound, the Potency result in experiment [7], in experiment [17], in experiment [18], in experiment [9], in experiment [10] and in experiment [12] was “inactive” each time. Also, the Potency result in [19], in [14], in [16] and in experiment [15] was “inactive” each time. The compound was classed as inactive in experiment [11] and in experiment [13]. In addition, the activity change, positive = activation in experiment [20] is 0.21%.
Turning to `O=C1c2ccccc2C(=O)C1c1ccc2cc(S(=O)(=O)O)cc(S(=O)(=O)O)c2n1`, the Potency in experiment [1] was 29.5 µM (active); in experiment [2], 30.6 µM (active); in [3], 66.1 µM (active); in experiment [4] it was 52.5 µM (active); in experiment [6] it was 41.7 µM (active); in experiment [7] it was 33.1 µM (active). The Potency entry in experiment [5], in experiment [17], in experiment [18], in [12], in experiment [19] and in experiment [14] was “inactive” in each case. Moreover, the Potency result in [16] and in experiment [15] was “inactive” throughout. In addition, the activity change, positive = activation in [20] is 54.8% (active). Further, in experiment [13], the compound was classed as inactive.
Consider `CCCC1CCCC(=O)O1` (centres undefined), for which the Potency entry in [1], in [2], in experiment [3], in experiment [4], in [5] and in experiment [6] was “inactive” in each case. Further, the Potency result in [7], in [8], in experiment [9], in experiment [10], in [12] and in experiment [14] was “inactive” in each case. Besides, the Potency result in experiment [15] is “inactive”. The call in [11] and in experiment [13] was inactive.
Turning to `O=C(O)c1cc(C(=O)O)c(C(=O)O)cc1C(=O)O`, the Potency result in [1], in experiment [2], in experiment [3], in experiment [4], in experiment [5] and in experiment [6] was “inactive” each time. Further, the Potency entry in experiment [7], in [17], in [18], in [9], in experiment [10] and in experiment [19] was “inactive” throughout. Moreover, the Potency result in experiment [14], in [16] and in experiment [15] was “inactive” each time. Also, the compound was called inactive in experiment [11] and in [13]. Besides, the activity change, positive = activation in experiment [20] is 4.66%.
